# Laboratory results as given in PubChem BioAssay (Tox21).
# Results filed as inconclusive are left out. Active and inactive are the calls of the source. The call rests on the fitted dose curve; in most records, active means well fitted cell-killing curve with a large enough effect in the repeat runs; inconclusive means weak or mixed curves, or effect the other way; inactive means flat fitted curve, though single readings scatter.
# Experiment: qHTS RealTime-Glo MT Cell Viability Assay in HEK293 cells - 8 hour (AID 1224887); further: top concentration of the series differs between compounds; nearly all actives have a fitted effect of over 50% in size
# Conditions: RealTime-Glo luminescence; series mostly up to 76.8 µM
# Text: U.S. Tox21 Program National Center for Advancing Translational Sciences [NCATS] NIH Chemical Genomics Center [NCGC] U.S. Environmental Protection Agency [EPA] National Institutes of Environmental Health Sciences [NIEHS] National Toxicology Program [NTP] U.S. Food and Drug Administration [FDA] Tox21 Assay Overview: Measure of cell viability is critical in the cell-base assay. Analysis of cell viability is necessary for the characterization of cell responses to cytotoxic drugs and environmental stress. A RealTime-Glo MT Cell Viability Assay to monitor cell viability in real time of continues cell culture during 40 hours of compound treatment was used to screen Tox21 10K library compounds in Hek293 cells. The RealTime-Glo MT Cell Viability Assay is a nonlytic, homogeneous, bioluminescent method to measure cell viability in real time using a simple, plate-based method. The assay involves adding NanoLuc luciferase and a cell-permeant prosubstrate to cells in culture. Viable cells reduce the proprietary prosubstrate to generate a substrate for NanoLuc luciferase. This substrate diffuses from cells into the surrounding culture medium, where it is rapidly used by the NanoLuc Enzyme to produce a luminescent signal. The signal correlates with the number of viable cells, making the assay well suited for cytotoxicity studies.
# Tox21 Assay Protocol Summary: The mixture of Hek293 cell suspension and reagents were dispensed at 600cells/6 ul/well in 1536-well tissue culture treated black solid bottom plates using a Multidrop dispenser. After the assay plates were incubated at a 37 C/5% CO2 incubator for 5 hours, 23 nL of compounds dissolved in DMSO, positive and negative controls was transferred to the assay plate by a pintool work station. The plates were incubated at 37 C for 40 hours. The luminescence intensity were measured at 0h, 8h, 16h, 24h, 32h and 40h time points using ViewLux plate reader during compound treatment.
row,Structure (SMILES),outcome
1,CCC[N+](=O)[O-],inactive
2,CN=C=S,inactive
3,O=S(=O)(c1ccc(O)cc1)c1ccc(O)cc1,inactive
4,CC(Br)C(=O)O (stereo not given),inactive
5,CCN(CC)CCO,inactive
6,ClCCBr,inactive
7,Cc1ccc(N)cc1N,inactive
8,C1CC2OC2CC1C1CO1 (stereo not given),inactive
9,[O-][Cl+2]([O-])O,inactive
10,Cc1ccccc1O,inactive
11,CCNc1nc(NC(C)(C)C)nc(SC)n1,inactive
12,CCCCCOC(=O)c1ccccc1C(=O)OCCCCC,inactive
13,COC(=O)c1ccccc1C(=O)OC,inactive
14,CCCCN(CC)C(=O)SCCC,inactive
15,CN(C)N=O,inactive
16,c1ccc2c(c1)Oc1ccccc1O2,inactive
17,Cc1cc(Cl)ccc1O,inactive
18,CC(=O)C=C(C)C,inactive
19,CC(Oc1ccc(Cl)cc1Cl)C(=O)O (stereo not given),inactive
20,Clc1ccccc1Cl,inactive

row,Structure (SMILES),outcome
1,O=c1[nH]c(=O)[nH]c(=O)[nH]1,inactive
2,Cc1ccc(N)cc1Cl,inactive
3,CN(N=O)c1ccccc1,inactive
4,CN(C)[C@@H]1C(=O)C(C(N)=O)=C(O)[C@@]2(O)C(=O)C3=C(O)c4c(O)cccc4[C@@](C)(O)[C@H]3C[C@@H]12,inactive
5,CC1OC(C)OC(C)O1 (stereo not given),inactive
6,c1ccc2c(c1)oc1ccccc12,inactive
7,OCCN(CCO)CCO,inactive
8,CC(C#N)CCC#N (stereo not given),inactive
9,OC(O)C(Cl)(Cl)Cl,inactive
10,COC(=O)c1ccccc1N,inactive
11,C=CCO,inactive
12,CC(C)(C)OOC(C)(C)C,inactive
13,COc1ccc2c3c1O[C@H]1[C@@H](O)C=C[C@H]4[C@@H](C2)N(C)CC[C@@]341,inactive
14,Oc1ccccc1Cl,inactive
15,CC(C)C1(C)N=C(c2nc3ccccc3cc2C(=O)O)NC1=O (stereo not given),inactive
16,CCNc1nc(NC(C)C)nc(SC)n1,inactive
17,O=c1n(Cl)c(=O)n(Cl)c(=O)n1Cl,inactive
18,O=c1[nH]c2ccccc2c(=O)o1,inactive
19,Cc1[nH]c(=O)n(C(C)(C)C)c(=O)c1Cl,inactive
20,[N-]=[N+]=[N-],inactive
